According to article PMC9911399, “Two distinct binding modes provide the RNA-binding protein RbFox with extraordinary sequence specificity”:
Numbering of substitutions follows the chain as printed; changes in the protein carry UniProt numbers. Whole data set: some 16,000 sequences, median “ka relative to ugcaugu” near 0.0091, cut for the highest 2% near 0.032. This is one part of a sample in which the highest values are shown more often than they occur.

T1: RBFOX1 RRM (Homo sapiens, UniProt Q9NWB1 109-208)
T1 sequence: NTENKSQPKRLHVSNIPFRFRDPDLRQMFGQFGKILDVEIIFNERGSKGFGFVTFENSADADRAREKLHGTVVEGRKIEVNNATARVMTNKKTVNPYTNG

B1: AGGAUUU (DNA:RNA)
RNA: GGGAGACCGGAAUUCAGAUUGUCCAGGAUUUUUAAAUCCCGUCGUAGCCACCA
DNA 1: CAATCTGAATTCCGGTCTCCC
DNA 2: TGGTGGCTACGACGGGATT
B2: CUUUGGG (DNA:RNA)
RNA: GGGAGACCGGAAUUCAGAUUGUCCCUUUGGGUUAAAUCCCGUCGUAGCCACCA
DNA 1: CAATCTGAATTCCGGTCTCCC
DNA 2: TGGTGGCTACGACGGGATT
B3: GAACCCA (DNA:RNA)
RNA: GGGAGACCGGAAUUCAGAUUGUCCGAACCCAUUAAAUCCCGUCGUAGCCACCA
DNA 1: CAATCTGAATTCCGGTCTCCC
DNA 2: TGGTGGCTACGACGGGATT
B4: UUAGAUC (DNA:RNA)
RNA: B1 RNA with A25U, G26U, G27A, A28G, U29A, U31C
DNA 1: CAATCTGAATTCCGGTCTCCC
DNA 2: TGGTGGCTACGACGGGATT
B5: GGCGUGC (DNA:RNA)
RNA: B1 RNA with A25G, G27C, A28G, U30G, U31C
DNA 1: CAATCTGAATTCCGGTCTCCC
DNA 2: TGGTGGCTACGACGGGATT
B6: CUCGUCC (DNA:RNA)
RNA: B2 RNA with U27C, U28G, G29U, G30C, G31C
DNA 1: CAATCTGAATTCCGGTCTCCC
DNA 2: TGGTGGCTACGACGGGATT
B7: CCAUCUC (DNA:RNA)
RNA: B2 RNA with U26C, U27A, G29C, G30U, G31C
DNA 1: CAATCTGAATTCCGGTCTCCC
DNA 2: TGGTGGCTACGACGGGATT
B8: GCAUCCG (DNA:RNA)
RNA: B3 RNA with A26C, C28U, A31G
DNA 1: CAATCTGAATTCCGGTCTCCC
DNA 2: TGGTGGCTACGACGGGATT
B9: GCAUCAG (DNA:RNA)
RNA: B3 RNA with A26C, C28U, C30A, A31G
DNA 1: CAATCTGAATTCCGGTCTCCC
DNA 2: TGGTGGCTACGACGGGATT
B10: GCAUUAA (DNA:RNA)
RNA: B3 RNA with A26C, C28U, C29U, C30A
DNA 1: CAATCTGAATTCCGGTCTCCC
DNA 2: TGGTGGCTACGACGGGATT
B11: GUCCGCA (DNA:RNA)
RNA: B3 RNA with A26U, A27C, C29G
DNA 1: CAATCTGAATTCCGGTCTCCC
DNA 2: TGGTGGCTACGACGGGATT
B12: CGCAUCG (DNA:RNA)
RNA: B1 RNA with A25C, G27C, U30C, U31G
DNA 1: CAATCTGAATTCCGGTCTCCC
DNA 2: TGGTGGCTACGACGGGATT
B13: GCAUGCA (DNA:RNA)
RNA: B3 RNA with A26C, C28U, C29G
DNA 1: CAATCTGAATTCCGGTCTCCC
DNA 2: TGGTGGCTACGACGGGATT

These binders were tested against T1, RBFOX1 RRM (assay: EMSA; HiTS-Eq, 1 nM pool, 10 min; buffer printed only for the single-RNA assays: 10 mM Tris pH 7.5, 150 mM NaCl, 3.4 mM EDTA, 0.001% NP-40, 30 C). Settings: tags: His6 N-terminal (pET28a); label: 5' 32P.
Outline: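 Purified RbFox RRM (wild type or mutant) was equilibrated for 10 min in 50 µL with 1 nM of a 5′-radiolabelled pool of RNA with 7 randomized nucleotides, its flanks annealed to DNA oligonucleotides, across increasing protein concentrations. Free RNA was separated by 8% native PAGE, excised, reverse-transcribed, PCR-barcoded and sequenced on an Illumina HiSeq 2500. Relative association constants came from read-count changes of each variant against the control reaction, normalised to the cognate motif.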

How did the binding signal turn out when B1 was run?
The binding signal was 0.0177 KA relative to UGCAUGU.

Which binding signal does the source give for B2 here?
The binding signal was 0.00295 KA relative to UGCAUGU.

B3 was tested. Which binding signal did it give?
The binding signal was 0.00229 KA relative to UGCAUGU.

With B4 as the binder, how does the binding signal read?
Its binding signal is 0.0111 KA relative to UGCAUGU.

How did the binding signal turn out when B5 was run?
Its binding signal is 0.0292 KA relative to UGCAUGU.

B6 was tested. Which binding signal did it give?
The binding signal was 0.00629 KA relative to UGCAUGU.

How did the binding signal turn out when B7 was run?
Its binding signal is 0.00486 KA relative to UGCAUGU.

With B8 as the binder, how does the binding signal read?
Its binding signal is 0.0325 KA relative to UGCAUGU.

B9 was tested. Which binding signal did it give?
The binding signal was 0.0121 KA relative to UGCAUGU.

With B10 as the binder, how does the binding signal read?
Its binding signal is 0.00489 KA relative to UGCAUGU.

With B11 as the binder, how does the binding signal read?
The binding signal was 0.0155 KA relative to UGCAUGU.

How did the binding signal turn out when B12 was run?
The binding signal was 0.017 KA relative to UGCAUGU.

B13 was tested. Which binding signal did it give?
Its binding signal is 0.751 KA relative to UGCAUGU.
